According to PMC10726135, “HNF4α isoforms regulate the circadian balance between carbohydrate and lipid metabolism in the liver”:
Over roughly 18,000 sequences, “log2 normalized intensity” has its median near 0.39; the highest 2% begin near 6.6. The list comes from a sample in which the highest values are over-represented; it also holds similar and randomly drawn sequences.

target: T1, HNF4alpha2 (COS-7 nuclear extract) (Homo sapiens, UniProt P41235 1-474); assay: protein-binding microarray; COS-7 nuclear extract on double-stranded Agilent 4x180k PBM; binding buffer, salt, pH and temperature not given in the material; high values mean tight binding; settings: chain copies: 2; label: 3' end of strand 1 on the slide; dsDNA, one strand shown
T1 sequence: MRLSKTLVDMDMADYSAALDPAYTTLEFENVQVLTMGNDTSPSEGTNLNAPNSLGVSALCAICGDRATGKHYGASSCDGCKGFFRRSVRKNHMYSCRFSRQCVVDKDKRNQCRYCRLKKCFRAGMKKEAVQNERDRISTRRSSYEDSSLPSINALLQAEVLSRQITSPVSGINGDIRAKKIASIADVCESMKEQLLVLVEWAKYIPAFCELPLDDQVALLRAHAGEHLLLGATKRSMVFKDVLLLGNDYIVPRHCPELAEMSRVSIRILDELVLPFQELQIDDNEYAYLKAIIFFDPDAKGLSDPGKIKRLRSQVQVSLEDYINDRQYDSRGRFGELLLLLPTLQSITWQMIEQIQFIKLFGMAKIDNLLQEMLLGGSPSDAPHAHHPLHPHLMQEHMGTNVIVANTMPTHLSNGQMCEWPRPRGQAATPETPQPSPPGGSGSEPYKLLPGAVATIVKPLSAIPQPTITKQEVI
Summary of the method: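 Binding signal is the background-corrected, normalized gProcessedSignal calculated by Agilent software. It was measured by applying nuclear extracts of COS-7 cells transiently transfected with a human HNF4α isoform expression vector to a custom Agilent SurePrint G3 4x180k array of ~44,000 double-stranded ~60-nt test sequences in quadruplicate, then imaging bound HNF4α on an Agilent G2565CA scanner at 2-µm resolution.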

Row | Sequence | binding signal [log2 normalized intensity]
1 | GGCTGAATGGGCAAAGGTCACAAGAGGTGCGCCTAGGGAGATTAGAGTATCGGTCGA | 4.6
2 | AGACATCGACCTTTGTGGGCTTCAGACATTGCCTAGGGAGATTAGAGTATCGGTCGA | 1.71
3 | TACTGAAAATGACCTTTGTTCCCTGCACTTGCCTAGGGAGATTAGAGTATCGGTCGA | 7.15
4 | CAGTACTGAAACATGCCTATGACCGAGGGTGCCTAGGGAGATTAGAGTATCGGTCGA | 0.809
5 | TTCTTCTGGTTCTGCAAGGCAACTGACCTTGCCTAGGGAGATTAGAGTATCGGTCGA | 3.64
6 | AATTGACCTTTGATCACTCATGGGCAAGATGCCTAGGGAGATTAGAGTATCGGTCGA | 5.65
7 | CAAGAATACGGATTCTTAAGGGCAAAGGTTGCCTAGGGAGATTAGAGTATCGGTCGA | 5.88
8 | CCTTTCATGTACTGTTCAGTTCCTATTTCAGCCTAGGGAGATTAGAGTATCGGTCGA | 1.72
9 | TATGAGAGAGAGAGAGAGGTGGGCAAAGGTGCCTAGGGAGATTAGAGTATCGGTCGA | 1.53
10 | ACGTCTGTTAACCAAGATACTGGGTCAGAGGCCTAGGGAGATTAGAGTATCGGTCGA | 1.11
11 | ATAAGACACATTCCATGCTTATCAGTGTACGCCTAGGGAGATTAGAGTATCGGTCGA | 0.893
12 | AGAGCAGGAATTCTGATCTTTGACCTCTCCGCCTAGGGAGATTAGAGTATCGGTCGA | 7.34
13 | ACCTTTAGCACCGTAAGAGAGTATTTCCCAGCCTAGGGAGATTAGAGTATCGGTCGA | 1.13
14 | CCTCTGTCTCTCAGGCACAGCTCGACCTTTGCCTAGGGAGATTAGAGTATCGGTCGA | 5.94
15 | GCAGAAATCAACTGCCCTCTGCCTTTCAGGGCCTAGGGAGATTAGAGTATCGGTCGA | -0.661
16 | GTTATCTAATGGAGAGGATGGGGACAAAGGGCCTAGGGAGATTAGAGTATCGGTCGA | 1.47
17 | CATTTTACAGTGCCATTTATCAGTGATTTCGCCTAGGGAGATTAGAGTATCGGTCGA | 0.854
18 | CCCAGATATCTCTGGTAAACAGCTGACAATGCCTAGGGAGATTAGAGTATCGGTCGA | -0.967
19 | ACTCAGGATACCTAAGCCCCATGCTGATAAGCCTAGGGAGATTAGAGTATCGGTCGA | 1.32
20 | AAAGGCTGTCACACTTGCCCTTTGCCCTCAGCCTAGGGAGATTAGAGTATCGGTCGA | 8.34
21 | GGCTGATGACCTTTGACTGAGATGGGAGCAGCCTAGGGAGATTAGAGTATCGGTCGA | 4.03
22 | CTCATGTGGTCCTAAAATTGACCTTTGATCGCCTAGGGAGATTAGAGTATCGGTCGA | 10.5

Row | Sequence | binding signal [log2 normalized intensity]
23 | AGCCTTATTCTTTGATCTCTTATCACCCTGGCCTAGGGAGATTAGAGTATCGGTCGA | 1.86
24 | CCCTTGGAATGTGACCTTAGACCCCTGAATGCCTAGGGAGATTAGAGTATCGGTCGA | 5.74
25 | TGTTACTTATAAATAATCTCAACCATACAAGCCTAGGGAGATTAGAGTATCGGTCGA | -0.991
26 | TCTTCTTCTGGGGACTTCGGTCTTTTTTCTGCCTAGGGAGATTAGAGTATCGGTCGA | 2.18
27 | CCACTTTGAATCAGGAGAGCATCTGAGTGTGCCTAGGGAGATTAGAGTATCGGTCGA | 1.15
28 | CAGATCCAGTGGACTCTCTGTTTGATCAGCGCCTAGGGAGATTAGAGTATCGGTCGA | 1.51
29 | AATCCCTTAGGCTTTTGCACTTTACTCAGAGCCTAGGGAGATTAGAGTATCGGTCGA | 3.14
30 | ATCTCAAATAGCTGGGTCTCACTCTGACCCGCCTAGGGAGATTAGAGTATCGGTCGA | 3.32
31 | GGATTTTTTCTTGGACTTTGGTCATCCTTTGCCTAGGGAGATTAGAGTATCGGTCGA | 6.83
32 | ACACAGGACTTGATCCAGGGCAAAGGTCATGCCTAGGGAGATTAGAGTATCGGTCGA | 7.38
33 | GGTGAACTTTGAGACTATCCTTGGACCGCAGCCTAGGGAGATTAGAGTATCGGTCGA | 2.51
34 | CCCTGCCTGACCTGCCCTTTGTCCCTCCTGGCCTAGGGAGATTAGAGTATCGGTCGA | 4.51
35 | TTAGCCCAGTGAGACCCATTTTGGACTTTGGCCTAGGGAGATTAGAGTATCGGTCGA | 6.34
36 | TCACCCTCTCCACCCCCATGCAAGTTCCCAGCCTAGGGAGATTAGAGTATCGGTCGA | 5.26
37 | CCTGAGGTGTGAGAGGGCAAAGGTCACAGCGCCTAGGGAGATTAGAGTATCGGTCGA | 8.02
38 | TATTTGGATAATGTGCCCTTTGTACCTGGGGCCTAGGGAGATTAGAGTATCGGTCGA | 7.01
39 | GGATAATGTGCCCTTTGTACCTGGGGCAAAGCCTAGGGAGATTAGAGTATCGGTCGA | 5.03
40 | CTAAAAACATTGTGGAGCTCATGTAAGGTCGCCTAGGGAGATTAGAGTATCGGTCGA | 1.62
41 | ATCTCCAAACGAGACTTTGGACTTTGGACTGCCTAGGGAGATTAGAGTATCGGTCGA | 11.8
42 | TGGATCATGTGTCTGAGCAAGTTTCCTCCTGCCTAGGGAGATTAGAGTATCGGTCGA | -0.544
43 | TATACAAGAAAGAAAGAATGTTTGCTTCTGGCCTAGGGAGATTAGAGTATCGGTCGA | -0.716
